The values below come from PubChem BioAssay (EPA / NIEHS).

What is called AC50 is the concentration at which the activity in the assay is half-maximal.

Results filed as inconclusive are left out. The source made the active and inactive calls. The calls were made as follows: active = hit-call score of the fitted dose curve at least 0.9, where 1 is the maximum; inconclusive = response in the unintended direction; inactive = score below 0.9.

Sequence of Agonist Androgen Response Element (ARE), AR (gene 367) (P10275 whole entry, looked up): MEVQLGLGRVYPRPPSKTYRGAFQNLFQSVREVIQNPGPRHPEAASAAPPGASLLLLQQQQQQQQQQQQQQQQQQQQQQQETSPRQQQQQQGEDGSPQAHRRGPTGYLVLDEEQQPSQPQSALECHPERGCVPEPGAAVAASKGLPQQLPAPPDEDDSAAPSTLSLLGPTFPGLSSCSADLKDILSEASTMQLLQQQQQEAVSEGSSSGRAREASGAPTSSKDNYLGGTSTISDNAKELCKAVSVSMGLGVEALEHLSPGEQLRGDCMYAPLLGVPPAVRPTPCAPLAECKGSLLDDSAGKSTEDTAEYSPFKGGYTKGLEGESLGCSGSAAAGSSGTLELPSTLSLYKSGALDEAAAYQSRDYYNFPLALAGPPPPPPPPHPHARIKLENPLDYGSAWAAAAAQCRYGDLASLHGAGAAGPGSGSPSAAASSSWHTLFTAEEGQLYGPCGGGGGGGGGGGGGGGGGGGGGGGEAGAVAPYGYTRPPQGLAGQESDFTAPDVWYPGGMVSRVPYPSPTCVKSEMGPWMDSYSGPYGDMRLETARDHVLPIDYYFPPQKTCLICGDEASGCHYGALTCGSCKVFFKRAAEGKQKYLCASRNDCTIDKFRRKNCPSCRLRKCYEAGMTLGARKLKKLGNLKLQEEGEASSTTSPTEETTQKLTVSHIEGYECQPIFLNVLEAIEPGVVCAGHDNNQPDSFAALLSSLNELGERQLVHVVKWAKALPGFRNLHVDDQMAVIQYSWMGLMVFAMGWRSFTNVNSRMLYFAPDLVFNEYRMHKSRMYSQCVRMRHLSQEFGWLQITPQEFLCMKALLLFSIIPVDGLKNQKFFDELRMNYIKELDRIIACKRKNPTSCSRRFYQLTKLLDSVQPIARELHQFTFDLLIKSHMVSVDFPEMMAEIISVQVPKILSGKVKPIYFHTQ

For this test, the target named is Agonist Androgen Response Element (ARE), AR (gene 367) (UniProt P10275). The test is described as follows: OT_AR_ARELUC_AG_1440: Odyssey Thera (OT) 24-hour CHO-K1 Luciferase Assay for Agonist Androgen Response Element (ARE) (AID 2283379). How it is done:
OT_AR_ARELUC_AG_1440 is a cell-based, single-readout assay that uses CHO-K1, a chinese hamster ovary cell line, with measurements taken at 24 hours after chemical dosing in a 384-well plate.OT_AR_ARELUC_AG_1440 is one of one assay component(s) measured or calculated from the OT_AR_ARELUC_AG_1440 assay. It is designed to make measurements of luciferase induction, a form of inducible reporter, as detected with bioluminescence signals by Luciferase technology.Data from the assay component OT_AR_ARELUC_AG_1440 was analyzed into 1 assay endpoint. This assay endpoint, OT_AR_ARELUC_AG_1440, was analyzed in the positive analysis fitting direction relative to DMSO as the negative control and baseline of activity. Using a type of inducible reporter, measures of receptor for gain-of-signal activity can be used to understand the reporter gene at the pathway-level as they relate to the gene AR. Furthermore, this assay endpoint can be referred to as a primary readout, because the performed assay has only produced 1 assay endpoint. To generalize the intended target to other relatable targets, this assay endpoint is annotated to the nuclear receptor intended target family, where the subfamily is steroidal.
To identify AR agonists, CHO-K1 cells are seeded into a white-walled/white-bottom 384-well plate, followed by treatment with compounds of interest or controls for 24 hours. A luciferase assay mix containing D-luciferin and ATP in PBS is then added to the cells and luminescence quantified on a Luminoskan (Thermo Scientific) luminometer. Modulation of this assay is quantified as an increase in mean luminescence intensity relative to vehicle controls. To evaluate specificity of the AR / ARE-luc assay, several known AR agonists, AR antagonists, and ER-selective compounds were also tested in 5-pt concentration-response format in a minimum of 7 assay plates. OT determined the reproducibility of DHT-induced AR/ARE-luc transcriptional activation with a total of seven 384-well plates run on 2 different days, for 24-h time frames. A minimum of 3 replicate wells were analyzed for each sample with 14 replicate wells for vehicle controls. Luminescence data were captured on the Luminoskan luminometer.
As for `COc1ccc(O)cc1`, the result was inactive.

Take `BrC1CCC(Br)C(Br)CCC(Br)C(Br)CCC1Br` (configuration not stated): the call was inactive.

`O=Nc1ccc(Nc2ccccc2)cc1`: the result was inactive.

On to `CCCCCCCCCCCCCCCC(=O)OC[C@H](O)[C@H]1OC(=O)C(O)=C1O`, for which the call was inactive.

With `CCCCCCCCCCCCCOS(=O)(=O)O`, the outcome was inactive.

For the molecule `O=c1cc(-c2ccccc2)oc2cc(O)cc(O)c12`, the result was inactive.

For `CCCOCC(C)O` (configuration not stated), the molecule was classed as inactive.

With `CCC/C=C/C=O`, the call was inactive.

As to `O=C[C@@H](O)[C@H](O)[C@H](O)CO`, the AC50 is 1.26 µM (active).

For `CCN(CC)c1ccc(C(=C2C=CC(=[N+](CC)CC)C=C2)c2ccc(S(=O)(=O)O)cc2S(=O)(=O)[O-])cc1`, the call was inactive.

Regarding `c1ccc2[nH]ccc2c1`, the call was inactive.

On to `C[Si](O[Si](C)(C)C)O[Si](C)(C)C`, for which the call was inactive.
